High-throughput results: PubChem BioAssay, Sanford-Burnham Center for Chemical Genomics
Peg3 prom inh: Peg3 promoter-driven luciferase inhibitors, primary screen, cell-based, HeLa, luciferase luminescence; HeLa PEG-Prom luciferase reporter, overnight; inhibition, % at 20 µM; hit rate 1.7% among 360,000;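 active = inhibition of at least 50% at 20 µM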
KKLEB cytotox: cytotoxicity in KKLEB CF airway cells, primary screen, cytotoxicity control for CF NF-kB inhibitor project, cell-based, uHTS, fluorescence assay plates; KKLEB CF airway cells viability, ATPlite luminescence, overnight; stronger effect = lower value; cells stimulated with P. aeruginosa culture filtrate; activity change (cytotoxicity), % at 5 µM; hit rate 0.36% among 360,000; AID 602141, 2011;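 active = corrected activity change at or below -50% at 5 µM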
CF NFkB inh: inhibitors of PAF-induced NF-kB signaling, primary screen, cell-based, GFP fluorescence, uHTS; hit rate 0.86% among 360,000; AID 588850, 2011; inhibition, % at 5 µM; KKLEB NF-kB-GFP reporter, GFP fluorescence overnight;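 active = at least 50% inhibition at 5 µM, scaled per plate between neutral and stimulator controls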;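 note: PAF is a Pseudomonas aeruginosa culture filtrate used as stimulus; plate controls were PAF-stimulated DMSO wells for no effect and unstimulated DMSO wells for full effect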
HIF-2a block: HIF-2a reporter inhibitors, primary screen, luminescence, 786-0 RCC cells. AID 624352, 2012. 786-0 RCC cells HIF-2a reporter, luciferase luminescence, overnight. inhibition, % at 18.8 µM. hit rate 0.72% among 360,000;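 active = inhibition of the luminescence signal of 40% or more relative to plate controls, in a single-dose primary screen at 18.75 µM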
C8 TRAIL sens: viability loss with TRAIL in NB7+C8 cells, primary screen, TRAIL sensitizer project, cell-based, ATPlite luminescence; inhibition (viability loss, TRAIL sensitization), % at 10 µM; hit rate 1% among 360,000;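 active = compounds causing at least 50% loss of cell viability in the single-dose screen, relative to plate controls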
PPC-1+TRAIL kill: compounds killing PPC-1 cancer cells with TRAIL present, primary screen, TRAIL potentiator project, ATPLite luminescence, uHTS; PPC-1 cells + TRAIL, ATPLite viability luminescence; cell killing (% activity), % at 4 µM or 5 µM; hit rate 0.41% among 220,000;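 active = cell killing above 50% in the first pass at 4 µM, then a duplicate retest at 5 µM averaging 50% or more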;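 note: plate controls were cells with TRAIL plus DMSO for no effect and medium-only wells lacking cells for full effect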
The depositor's hits bear a star; . = no result shown. Sampled rows, rich in hits. Any-hit rate of the full collection: about 3.1%.

SMILES	Peg3 prom inh	KKLEB cytotox	CF NFkB inh	HIF-2a block	C8 TRAIL sens	PPC-1+TRAIL kill
Cc1ccnc(NC(=O)c2sc3ccccc3c2Cl)c1	-75.8	-75.2*	-15.0	-86.0	91.7*	76.5*
Cc1ccsc1/C=N/Nc1ccc(C(=O)O)cc1	36.7	12.4	-8.2	56.8*	7.6	.
COc1cc2[nH]c(-c3ccc(C)cc3)cc(=O)c2cc1OC	-116.7	6.1	1.4	-182.4	-9.8	10.9
Cc1ccc(C(=O)Nc2ccc(F)cc2)o1	-106.0	1.6	-5.0	-83.5	4.9	2.3
CN(C)c1ccc(/C=C/c2c([N+](=O)[O-])c(=O)n(C)c(=O)n2C)cc1	2.5	10.7	-12.8	-30.5	-18.1	.
CC1=NN(c2ccc(C)cc2)C(=O)/C1=C/c1ccc(-c2cc([N+](=O)[O-])ccc2O)o1	17.3	-41.3	54.1*	-13.5	-3.9	.
COc1ccc(-n2nc(C(=O)NCC(=O)N3CCN(c4ccccc4)CC3)c3ccccc3c2=O)c(OC)c1	-224.7	-13.0	5.2	-193.1	61.5*	.
O=C(Nc1ccc(N2CCCCC2)cc1)c1ccc([N+](=O)[O-])o1	106.1*	-37.0	96.1*	34.4	31.3	.
COc1ccc(N(CC(=O)NC2CCCCC2C)S(=O)(=O)c2c(C)nn(C)c2C)cc1 (stereo not drawn)	0.9	9.8	3.2	8.2	-5.0	.
COc1ccc(CN(C(=O)CSc2nnc(-c3ccccc3C)o2)c2ccc(F)cc2)cc1	30.7	-11.0	15.6	-2.3	95.0*	28.3
CC(O)C(NS(=O)(=O)c1ccc(Cl)cc1)C(=O)OCC(=O)c1ccc2c(c1)NC(=O)CO2 (stereo not drawn)	-8.0	-16.1	28.9	-4.9	-45.1	.
CC(=O)c1cccc(OCc2cc(C(=O)NCc3nc(C)c(C)s3)no2)c1	-185.9	-8.7	-1.5	-170.5	-8.7	.
CCCN(CCC)CC(O)Cn1cc(/C=C/C(=O)c2ccccc2)c2ccccc21 (stereo not drawn)	-6.7	-14.6	17.1	-5.7	2.9	10.6
Cc1cc(C(=O)c2ccc(Cl)cc2)c(NC(=O)CCl)s1	88.6*	-46.2	47.8	4.0	21.0	9.7
O=S(=O)(c1ccc(Br)cc1F)N1CCC(O)CC1	-3.0	-17.4	5.4	10.4	10.5	.
COc1cccc(/C=C2/SC(=S)N(CCCC(=O)Nc3ccc(O)cc3)C2=O)c1	99.4*	-15.8	20.8	19.5	12.4	.
COc1ccc(/C(C)=N/Nc2nncc3ccccc23)cc1	-266.6	-17.1	-25.3	-270.9	60.3*	.
COc1ccc(CN2C(=O)c3ccccc3C2c2nnnn2C(C)C)cc1OC (stereo not drawn)	.	.	.	2.5	-1.0	.
CCN(c1ccccc1)S(=O)(=O)c1ccc(OC)c(NC(=O)c2cc(F)c(F)c(F)c2F)c1	2.7	-9.1	-17.8	0.2	55.5*	.
CC[C@]12c3[nH]c4cc(CCC(=O)N(C)C)ccc4c3CCN1C(=O)[C@@H](CC(=O)NC/C=C(\C)CCC=C(C)C)C[C@@H]2C(=O)N1CCN(C(=O)C2CC2)CC1	5.5	14.2	-42.5	-1.1	13.7	.
COc1ccc(N2CCCC2)c(NC(=O)c2ccc([N+](=O)[O-])o2)c1	53.0*	-26.4	-1.4	-15.9	4.0	.
Cc1cccc(N2C(=O)CC(Sc3nc(C)cc(C)n3)C2=O)c1 (stereo not drawn)	11.0	6.3	1.0	4.1	0.3	17.7
NC(CCc1ccccc1)c1csc(NC(=O)NCC2CCCCC2)n1 (stereo not drawn)	98.1*	-11.3	8.5	-55.2	41.4	.
Cc1ccccc1-c1cnc(C(O)c2ccc(F)c(F)c2)[nH]1 (stereo not drawn)	-23.8	8.9	-3.2	-101.1	6.9	.
CC(C)CN(C(=O)c1ccc(C(F)(F)F)cc1)c1c(N)n(CC(C)C)c(=O)[nH]c1=O	17.5	-1.1	4.2	7.8	-8.9	.
SMILES	Peg3 prom inh	KKLEB cytotox	CF NFkB inh	HIF-2a block	C8 TRAIL sens	PPC-1+TRAIL kill
CCCCCn1c(N(C)Cc2ccccc2)nc2c1c(=O)[nH]c(=O)n2C	55.1*	3.5	24.8	17.4	-19.1	-8.8
CC(C)(C)c1ccc(C(=O)N/C(N)=N/c2nc3ccccc3o2)cc1	-0.5	-2.0	1.4	-13.1	5.6	5.7
COc1ccc(N=Nc2n(C)c3ccccc3[n+]2C)cc1	.	.	.	.	.	92.2*
CCC(C)c1ccc(NC(=O)c2cccs2)cc1 (stereo not drawn)	-239.6	-13.7	-29.9	-261.6	59.6*	25.1
COc1cccc2c1C(=O)c1c(O)c3c(c(O)c1C2=O)C[C@@](O)(C(C)=O)C[C@@H]3O[C@H]1C[C@H](N)[C@H](O)[C@H](C)O1	88.9*	-46.7	65.6*	25.8	58.5*	56.0*
O=[N+]([O-])c1ccc(-[n+]2nc(-c3ccccc3)nn2-c2ccccc2)cc1	41.7	-53.2*	41.8	15.2	-2.3	.
COc1ccc(-c2sc3cc4c(cc3c2C#CC2(N)CCCCC2)OCO4)cc1	93.4*	-1.9	0.7	-94.3	29.6	.
O=C(c1ccco1)N1CCN(C2CN(C3CCCCC3)S(=O)(=O)C2)CC1 (stereo not drawn)	-15.3	12.8	-62.6	6.6	6.6	.
O=C(CCn1cnc(-c2ccccc2)c1-c1ccccc1)N/N=C/c1ccc(O)cc1	24.1	-1.7	5.9	2.8	14.3	31.7
CCN(CC)CCN(C(=O)c1ccc(S(=O)(=O)N(C)C2CCCCC2)cc1)c1nc2c(C)cccc2s1	-4.6	-12.2	9.6	-0.4	1.4	.
CCOc1ccc(-c2nc(-c3cccnc3)no2)cc1	-104.4	-5.3	-22.0	-60.5	57.6*	32.4
COC(=O)c1ccc(CCc2cc(O)c(Br)cc2O)cc1	-17.9	-1.6	3.9	23.9	48.9*	.
O=C(/C=C/Nc1ccccc1)c1ccccc1	-250.1	-11.6	3.7	-131.2	63.9*	23.4
CC(C)NC1=C(Cl)C(=O)c2ccccc2C1=O	-36.0	-22.2	50.1*	-53.5	17.8	31.6
Cc1cccc(C)c1NC(=O)C(c1ccccc1)n1c(=O)c(-c2ccco2)nc2ccccc21 (stereo not drawn)	.	.	.	7.0	-7.7	.
COc1ccc(C(=O)c2sc(Nc3ccccc3F)nc2N)cc1	-254.3	-11.7	43.9	-268.5	-9.1	.
Cc1ccsc1/C=N/NC(=O)C(N)=O	-82.4	11.7	-9.3	-113.2	1.6	7.2
COC(=O)C1CN(Cc2ccccc2)C(=O)C1=O (stereo not drawn)	-7.1	15.3	-17.0	19.8	-7.0	.
O=C1/C(=C/c2cccnc2)SC(=S)N1C1CCS(=O)(=O)C1 (stereo not drawn)	28.1	-12.9	71.9*	53.2*	26.1	6.7
CC(C)(C)OC(=O)NCCCC[C@H](NC(=O)c1[nH]cnc1C(=O)N[C@@H](Cc1ccccc1)C(=O)OC(C)(C)C)C(=O)OC(C)(C)C	9.1	-10.9	28.2	27.7	57.6*	18.3
COc1cccc(CNc2ncnc3cc(OC)c(OC)cc23)c1	20.7	0.9	8.5	22.0	14.5	9.8
COc1cc(/C=N/NC(=O)c2ccc(COc3cc(C)ccc3C(C)C)cc2)cc(OC)c1O	-69.8	2.4	-3.6	69.0*	17.0	24.6
Cc1ccc(Nc2nc(N)nc(CN3CCN(c4ccccc4)CC3)n2)cc1Cl	33.5	-7.3	-11.5	5.9	7.5	15.2
